In assay [1] the target is Homeodomain-interacting protein kinase 3 (Homo sapiens) (UniProt Q9H422). The conditions noted are these: at 10 µM.
Assay [2] addresses T1, Serine/threonine-protein kinase haspin (Homo sapiens) (UniProt Q8TF76).
T1 sequence (whole entry): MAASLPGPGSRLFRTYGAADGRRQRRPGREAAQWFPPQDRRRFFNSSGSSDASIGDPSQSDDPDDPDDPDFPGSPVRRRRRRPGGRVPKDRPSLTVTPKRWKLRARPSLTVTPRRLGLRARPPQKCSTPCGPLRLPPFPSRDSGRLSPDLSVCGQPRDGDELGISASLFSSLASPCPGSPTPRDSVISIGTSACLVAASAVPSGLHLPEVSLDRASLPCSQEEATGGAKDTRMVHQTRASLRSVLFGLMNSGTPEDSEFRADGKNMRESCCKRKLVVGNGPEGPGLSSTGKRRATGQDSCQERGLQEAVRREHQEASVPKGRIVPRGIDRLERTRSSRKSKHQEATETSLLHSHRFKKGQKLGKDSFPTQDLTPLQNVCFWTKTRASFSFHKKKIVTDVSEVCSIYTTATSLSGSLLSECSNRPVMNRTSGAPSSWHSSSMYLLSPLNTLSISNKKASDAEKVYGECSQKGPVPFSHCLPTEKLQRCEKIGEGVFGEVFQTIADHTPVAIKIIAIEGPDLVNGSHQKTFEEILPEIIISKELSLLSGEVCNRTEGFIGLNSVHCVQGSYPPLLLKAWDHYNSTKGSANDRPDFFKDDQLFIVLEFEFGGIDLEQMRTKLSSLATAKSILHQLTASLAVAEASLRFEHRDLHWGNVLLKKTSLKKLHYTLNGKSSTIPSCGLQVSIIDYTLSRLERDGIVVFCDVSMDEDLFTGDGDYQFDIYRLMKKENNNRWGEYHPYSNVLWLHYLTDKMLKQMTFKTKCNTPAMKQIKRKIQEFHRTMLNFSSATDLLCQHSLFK
Particulars: at 1 µM; call rule not given here.

Assay [3] addresses T1, Serine/threonine-protein kinase haspin (Homo sapiens). Particulars: at 10 µM.
Assay [4] concerns the target Tyrosine-protein kinase HCK (Homo sapiens) (UniProt P08631). Particulars: at 1 µM.
The target is the same in assay [5]. The conditions noted are these: at 10 µM.
Assay [6] deals with Insulin-like growth factor 1 receptor (Homo sapiens) (UniProt P08069). The conditions noted are these: at 1 µM.
The target is the same in assay [7]. The conditions noted are these: at 10 µM.
For assay [8], the target named is T2, Protein kinase C zeta type (Homo sapiens) (UniProt Q05513).
T2 sequence (whole entry): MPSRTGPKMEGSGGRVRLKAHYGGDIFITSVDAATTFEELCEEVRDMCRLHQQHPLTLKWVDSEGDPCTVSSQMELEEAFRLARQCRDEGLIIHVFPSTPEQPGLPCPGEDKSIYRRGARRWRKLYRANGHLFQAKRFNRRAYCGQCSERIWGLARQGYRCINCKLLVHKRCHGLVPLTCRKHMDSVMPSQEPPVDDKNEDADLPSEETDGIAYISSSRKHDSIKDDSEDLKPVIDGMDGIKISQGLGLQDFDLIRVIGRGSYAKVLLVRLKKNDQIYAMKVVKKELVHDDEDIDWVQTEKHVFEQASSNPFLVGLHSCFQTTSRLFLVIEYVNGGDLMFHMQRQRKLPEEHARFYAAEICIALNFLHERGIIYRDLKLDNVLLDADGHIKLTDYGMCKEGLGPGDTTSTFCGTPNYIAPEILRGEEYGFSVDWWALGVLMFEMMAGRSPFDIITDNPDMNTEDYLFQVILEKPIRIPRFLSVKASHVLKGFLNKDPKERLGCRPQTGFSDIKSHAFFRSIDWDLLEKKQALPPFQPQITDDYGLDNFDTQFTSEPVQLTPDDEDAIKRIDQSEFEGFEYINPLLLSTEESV
The conditions noted are these: at 10 µM.

In assay [9] the target is Protein kinase C eta type (Homo sapiens) (UniProt P24723). The conditions noted are these: at 10 µM.
The target in assay [10] is Protein kinase C theta type (Homo sapiens) (UniProt Q04759). Particulars: at 1 µM.
Assay [11] has the same target. The conditions noted are these: at 10 µM.
Assay [12] addresses T3, Serine/threonine-protein kinase D1 (Homo sapiens) (UniProt Q15139).
T3 sequence (whole entry): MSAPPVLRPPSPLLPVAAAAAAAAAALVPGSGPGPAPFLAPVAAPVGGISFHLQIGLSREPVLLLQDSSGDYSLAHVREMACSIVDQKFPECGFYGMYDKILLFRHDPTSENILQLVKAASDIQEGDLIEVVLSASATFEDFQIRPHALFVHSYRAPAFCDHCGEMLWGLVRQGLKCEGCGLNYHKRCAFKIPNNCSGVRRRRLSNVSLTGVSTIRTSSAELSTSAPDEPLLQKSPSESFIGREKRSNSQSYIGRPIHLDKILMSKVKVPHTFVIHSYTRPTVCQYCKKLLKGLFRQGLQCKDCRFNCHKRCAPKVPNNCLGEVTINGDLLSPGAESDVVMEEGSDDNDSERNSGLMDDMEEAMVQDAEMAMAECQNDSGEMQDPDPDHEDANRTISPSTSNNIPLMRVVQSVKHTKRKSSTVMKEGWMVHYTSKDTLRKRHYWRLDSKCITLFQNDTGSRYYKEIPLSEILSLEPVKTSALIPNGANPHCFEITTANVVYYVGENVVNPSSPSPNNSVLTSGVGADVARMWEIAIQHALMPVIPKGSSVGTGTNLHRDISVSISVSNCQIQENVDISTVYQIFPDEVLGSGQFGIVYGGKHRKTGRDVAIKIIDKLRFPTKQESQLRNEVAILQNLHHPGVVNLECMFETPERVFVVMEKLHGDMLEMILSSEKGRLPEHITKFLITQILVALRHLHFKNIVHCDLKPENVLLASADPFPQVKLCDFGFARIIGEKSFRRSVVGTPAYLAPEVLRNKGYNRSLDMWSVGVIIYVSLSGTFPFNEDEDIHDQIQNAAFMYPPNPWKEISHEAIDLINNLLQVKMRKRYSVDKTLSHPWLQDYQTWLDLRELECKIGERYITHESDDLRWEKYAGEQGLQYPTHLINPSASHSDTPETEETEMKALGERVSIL
Particulars: at 10 µM.

Assay [13] has as its target T4, Serine/threonine-protein kinase D2 (Homo sapiens) (UniProt Q9BZL6).
T4 sequence (whole entry): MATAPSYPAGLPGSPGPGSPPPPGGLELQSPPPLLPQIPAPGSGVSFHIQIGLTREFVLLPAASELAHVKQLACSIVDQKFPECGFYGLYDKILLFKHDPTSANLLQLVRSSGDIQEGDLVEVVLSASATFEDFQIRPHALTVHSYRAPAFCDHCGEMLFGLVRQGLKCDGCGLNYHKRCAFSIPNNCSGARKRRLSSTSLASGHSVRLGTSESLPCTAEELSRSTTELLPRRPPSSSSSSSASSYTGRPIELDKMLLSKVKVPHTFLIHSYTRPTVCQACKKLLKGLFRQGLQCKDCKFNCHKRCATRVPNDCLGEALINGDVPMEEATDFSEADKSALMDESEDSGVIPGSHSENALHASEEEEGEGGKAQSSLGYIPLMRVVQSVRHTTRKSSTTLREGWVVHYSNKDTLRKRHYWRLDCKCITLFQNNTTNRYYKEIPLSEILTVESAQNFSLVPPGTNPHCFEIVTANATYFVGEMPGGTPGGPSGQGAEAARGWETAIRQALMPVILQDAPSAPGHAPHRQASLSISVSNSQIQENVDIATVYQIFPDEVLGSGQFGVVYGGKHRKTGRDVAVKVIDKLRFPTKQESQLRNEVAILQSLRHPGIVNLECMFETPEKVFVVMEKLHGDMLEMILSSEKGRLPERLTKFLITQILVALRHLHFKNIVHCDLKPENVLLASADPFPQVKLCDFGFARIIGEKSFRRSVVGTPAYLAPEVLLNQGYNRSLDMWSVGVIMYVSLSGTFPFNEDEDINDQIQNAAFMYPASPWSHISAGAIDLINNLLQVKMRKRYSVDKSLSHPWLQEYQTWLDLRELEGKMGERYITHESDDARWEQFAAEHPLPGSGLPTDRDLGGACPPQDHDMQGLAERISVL
The conditions noted are these: at 1 µM.

Assay [14] deals with T4, Serine/threonine-protein kinase D2 (Homo sapiens). Particulars: at 10 µM.
In assay [15] the target is Tyrosine-protein kinase HCK (Homo sapiens) (UniProt P08631). The conditions noted are these: at 1 µM. The source holds these as a separate data set.
Assay [16] concerns the target Protein kinase C eta type (Homo sapiens) (UniProt P24723). The conditions noted are these: at 1 µM.
Assay [17] has as its target T5, Protein kinase C iota type (Homo sapiens) (UniProt P41743).
T5 sequence (whole entry): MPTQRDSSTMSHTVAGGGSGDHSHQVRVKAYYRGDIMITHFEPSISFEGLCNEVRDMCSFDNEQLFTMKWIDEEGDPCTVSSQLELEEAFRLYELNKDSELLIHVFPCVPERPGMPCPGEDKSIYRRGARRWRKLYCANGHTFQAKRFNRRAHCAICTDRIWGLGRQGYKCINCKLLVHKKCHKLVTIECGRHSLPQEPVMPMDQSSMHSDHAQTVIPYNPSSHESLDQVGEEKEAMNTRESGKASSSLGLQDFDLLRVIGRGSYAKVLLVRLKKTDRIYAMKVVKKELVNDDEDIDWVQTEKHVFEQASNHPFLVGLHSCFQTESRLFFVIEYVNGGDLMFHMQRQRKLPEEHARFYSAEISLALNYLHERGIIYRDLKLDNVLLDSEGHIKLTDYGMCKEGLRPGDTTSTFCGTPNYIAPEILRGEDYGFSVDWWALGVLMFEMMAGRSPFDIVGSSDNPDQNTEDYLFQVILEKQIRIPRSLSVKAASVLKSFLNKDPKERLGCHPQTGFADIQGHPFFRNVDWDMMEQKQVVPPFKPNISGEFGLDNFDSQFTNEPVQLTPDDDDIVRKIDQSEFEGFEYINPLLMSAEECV
Particulars: at 1 µM.

Assay [18] has as its target T5, Protein kinase C iota type (Homo sapiens). The conditions noted are these: at 10 µM.
Assay [19] deals with T3, Serine/threonine-protein kinase D1 (Homo sapiens). The conditions noted are these: at 1 µM.
The target of assay [20] is Tyrosine-protein kinase HCK (Homo sapiens) (UniProt P08631). Particulars: at 10 µM. The source holds these as a separate data set.

Drawing on ChEMBL document CHEMBL2218924, “A broad activity screen in support of a chemogenomic map for kinase signalling research and drug discovery” (Biochem J, 2013), this text covers residual activity for four compounds.

Sequence of Insulin-like growth factor 1 receptor (Homo sapiens) (P08069 31-736 limits assumed): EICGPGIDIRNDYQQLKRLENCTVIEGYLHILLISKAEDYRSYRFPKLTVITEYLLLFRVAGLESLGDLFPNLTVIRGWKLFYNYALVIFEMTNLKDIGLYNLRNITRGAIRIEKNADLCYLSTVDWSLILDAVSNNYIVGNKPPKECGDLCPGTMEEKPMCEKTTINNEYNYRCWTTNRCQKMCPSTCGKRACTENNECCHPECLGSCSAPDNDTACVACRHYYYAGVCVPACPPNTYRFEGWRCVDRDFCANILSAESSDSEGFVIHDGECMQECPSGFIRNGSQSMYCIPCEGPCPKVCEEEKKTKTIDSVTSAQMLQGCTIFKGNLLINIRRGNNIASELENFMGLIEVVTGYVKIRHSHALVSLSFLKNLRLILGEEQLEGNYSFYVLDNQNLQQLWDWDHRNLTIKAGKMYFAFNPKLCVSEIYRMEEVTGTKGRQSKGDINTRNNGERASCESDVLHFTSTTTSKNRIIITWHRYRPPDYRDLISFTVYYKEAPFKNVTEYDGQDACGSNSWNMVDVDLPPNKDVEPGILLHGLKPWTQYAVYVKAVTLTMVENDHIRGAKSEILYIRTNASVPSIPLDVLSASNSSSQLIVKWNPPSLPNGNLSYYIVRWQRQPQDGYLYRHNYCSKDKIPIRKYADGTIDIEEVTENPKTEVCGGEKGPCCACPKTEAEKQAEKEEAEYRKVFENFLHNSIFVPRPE
Sequence of Insulin-like growth factor 1 receptor (Homo sapiens) (P08069 741-1367 limits assumed): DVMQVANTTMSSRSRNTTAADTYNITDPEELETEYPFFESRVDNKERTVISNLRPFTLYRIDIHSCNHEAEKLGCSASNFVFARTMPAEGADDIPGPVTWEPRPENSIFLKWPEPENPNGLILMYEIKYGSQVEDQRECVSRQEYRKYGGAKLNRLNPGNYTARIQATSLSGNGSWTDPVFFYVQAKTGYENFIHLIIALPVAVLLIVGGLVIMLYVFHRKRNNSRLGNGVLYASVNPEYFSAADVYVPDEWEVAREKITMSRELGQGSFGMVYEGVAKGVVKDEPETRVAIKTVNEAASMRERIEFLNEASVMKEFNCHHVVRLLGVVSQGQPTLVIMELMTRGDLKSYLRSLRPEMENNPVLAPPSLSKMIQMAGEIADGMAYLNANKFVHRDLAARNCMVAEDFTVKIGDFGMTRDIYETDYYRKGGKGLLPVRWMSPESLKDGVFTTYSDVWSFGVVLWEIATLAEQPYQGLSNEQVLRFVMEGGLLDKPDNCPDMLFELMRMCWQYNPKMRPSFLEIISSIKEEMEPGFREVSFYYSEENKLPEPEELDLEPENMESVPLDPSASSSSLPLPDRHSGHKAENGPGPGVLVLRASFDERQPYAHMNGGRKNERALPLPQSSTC
Sequence of Protein kinase C theta type (Homo sapiens) (Q04759 whole entry, looked up): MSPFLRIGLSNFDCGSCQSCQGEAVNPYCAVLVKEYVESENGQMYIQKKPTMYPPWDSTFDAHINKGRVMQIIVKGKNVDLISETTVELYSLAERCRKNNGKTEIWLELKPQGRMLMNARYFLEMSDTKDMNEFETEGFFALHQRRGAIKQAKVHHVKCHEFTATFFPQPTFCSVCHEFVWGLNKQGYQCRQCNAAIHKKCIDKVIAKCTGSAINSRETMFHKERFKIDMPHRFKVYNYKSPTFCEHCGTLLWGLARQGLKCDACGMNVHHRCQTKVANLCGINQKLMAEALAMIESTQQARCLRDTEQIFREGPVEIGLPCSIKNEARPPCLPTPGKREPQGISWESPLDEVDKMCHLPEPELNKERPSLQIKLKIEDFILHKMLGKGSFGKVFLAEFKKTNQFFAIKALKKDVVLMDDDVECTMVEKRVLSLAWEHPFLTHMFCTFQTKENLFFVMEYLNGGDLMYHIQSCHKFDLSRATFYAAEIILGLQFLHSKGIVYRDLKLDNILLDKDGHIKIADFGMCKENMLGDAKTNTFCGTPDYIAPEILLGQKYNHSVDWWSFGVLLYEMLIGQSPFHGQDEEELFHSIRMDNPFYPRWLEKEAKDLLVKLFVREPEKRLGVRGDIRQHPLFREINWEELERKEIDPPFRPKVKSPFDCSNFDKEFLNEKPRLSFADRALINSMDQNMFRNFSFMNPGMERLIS
Sequence of Homeodomain-interacting protein kinase 3 (Homo sapiens) (Q9H422 whole entry, looked up): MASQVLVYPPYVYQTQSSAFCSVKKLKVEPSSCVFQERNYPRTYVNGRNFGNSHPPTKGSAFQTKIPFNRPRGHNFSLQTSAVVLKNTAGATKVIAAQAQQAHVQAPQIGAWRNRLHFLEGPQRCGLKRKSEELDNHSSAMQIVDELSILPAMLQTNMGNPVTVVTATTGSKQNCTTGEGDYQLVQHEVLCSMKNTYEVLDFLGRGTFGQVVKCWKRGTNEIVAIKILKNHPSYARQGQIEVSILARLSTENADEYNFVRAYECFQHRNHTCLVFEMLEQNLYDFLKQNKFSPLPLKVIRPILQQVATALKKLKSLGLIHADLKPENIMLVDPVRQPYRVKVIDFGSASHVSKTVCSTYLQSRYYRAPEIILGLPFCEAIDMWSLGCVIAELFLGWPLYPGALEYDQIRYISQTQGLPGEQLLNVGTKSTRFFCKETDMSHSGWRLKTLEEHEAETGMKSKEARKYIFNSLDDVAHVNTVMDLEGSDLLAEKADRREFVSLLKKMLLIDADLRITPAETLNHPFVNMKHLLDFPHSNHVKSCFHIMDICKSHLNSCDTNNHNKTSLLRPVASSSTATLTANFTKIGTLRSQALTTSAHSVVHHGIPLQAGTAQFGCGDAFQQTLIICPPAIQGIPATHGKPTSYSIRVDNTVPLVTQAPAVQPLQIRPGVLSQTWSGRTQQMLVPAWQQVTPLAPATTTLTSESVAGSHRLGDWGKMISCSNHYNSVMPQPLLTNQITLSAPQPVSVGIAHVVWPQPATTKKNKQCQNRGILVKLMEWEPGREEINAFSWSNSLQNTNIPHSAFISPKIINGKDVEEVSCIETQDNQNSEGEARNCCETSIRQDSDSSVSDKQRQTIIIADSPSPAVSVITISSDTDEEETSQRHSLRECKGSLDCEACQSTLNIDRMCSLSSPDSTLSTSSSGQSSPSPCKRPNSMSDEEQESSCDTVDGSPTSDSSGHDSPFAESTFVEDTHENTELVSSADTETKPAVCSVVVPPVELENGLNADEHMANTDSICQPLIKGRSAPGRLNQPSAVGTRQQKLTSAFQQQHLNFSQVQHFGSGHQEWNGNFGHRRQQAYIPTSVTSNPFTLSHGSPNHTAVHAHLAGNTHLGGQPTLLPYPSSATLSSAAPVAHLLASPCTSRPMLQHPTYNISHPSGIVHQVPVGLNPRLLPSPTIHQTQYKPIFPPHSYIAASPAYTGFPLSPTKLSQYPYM
Sequence of Tyrosine-protein kinase HCK (Homo sapiens) (P08631 2-526 limits assumed): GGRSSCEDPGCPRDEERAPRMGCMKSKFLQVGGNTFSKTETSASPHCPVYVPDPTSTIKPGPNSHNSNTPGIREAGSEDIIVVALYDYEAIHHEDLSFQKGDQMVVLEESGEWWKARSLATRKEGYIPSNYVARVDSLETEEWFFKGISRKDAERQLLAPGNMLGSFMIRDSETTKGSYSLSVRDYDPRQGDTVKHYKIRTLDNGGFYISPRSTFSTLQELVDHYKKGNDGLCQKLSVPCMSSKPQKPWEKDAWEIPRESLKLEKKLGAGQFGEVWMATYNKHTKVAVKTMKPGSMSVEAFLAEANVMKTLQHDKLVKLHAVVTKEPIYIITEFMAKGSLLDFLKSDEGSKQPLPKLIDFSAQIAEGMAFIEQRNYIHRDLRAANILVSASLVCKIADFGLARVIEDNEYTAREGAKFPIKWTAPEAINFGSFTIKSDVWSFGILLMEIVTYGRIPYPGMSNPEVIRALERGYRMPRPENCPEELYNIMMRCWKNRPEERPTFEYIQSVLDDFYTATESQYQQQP
Sequence of Protein kinase C eta type (Homo sapiens) (P24723 whole entry): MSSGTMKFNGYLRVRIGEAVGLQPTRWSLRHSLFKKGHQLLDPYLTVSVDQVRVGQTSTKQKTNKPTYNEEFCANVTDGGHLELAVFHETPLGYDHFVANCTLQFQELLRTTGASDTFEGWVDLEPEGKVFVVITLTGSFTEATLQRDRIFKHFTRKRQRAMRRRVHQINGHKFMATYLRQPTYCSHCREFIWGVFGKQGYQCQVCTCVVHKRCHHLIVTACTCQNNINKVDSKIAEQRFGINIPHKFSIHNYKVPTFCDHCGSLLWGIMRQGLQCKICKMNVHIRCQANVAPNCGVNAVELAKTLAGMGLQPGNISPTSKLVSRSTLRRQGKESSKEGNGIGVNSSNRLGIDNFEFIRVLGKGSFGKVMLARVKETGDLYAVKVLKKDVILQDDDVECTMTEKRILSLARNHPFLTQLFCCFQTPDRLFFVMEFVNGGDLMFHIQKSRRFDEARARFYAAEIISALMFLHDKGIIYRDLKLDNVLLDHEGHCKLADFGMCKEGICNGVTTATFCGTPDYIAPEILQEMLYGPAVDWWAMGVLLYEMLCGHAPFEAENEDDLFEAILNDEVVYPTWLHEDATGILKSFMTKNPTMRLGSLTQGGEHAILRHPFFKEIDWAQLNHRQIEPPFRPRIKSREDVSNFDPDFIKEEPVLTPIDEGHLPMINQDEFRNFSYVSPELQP

As a reminder, the residual activity is the signal under treatment as a percentage of the control signal. With `O=C(NC(NC(=S)Nc1ccc(F)c([N+](=O)[O-])c1)C(Cl)(Cl)Cl)C(c1ccccc1)c1ccccc1` (stereo not drawn), the residual activity in [1] stood at 103%; in assay [2], 83%; in assay [3], 47%; in [4], 80%; in [5] it was 38%; in assay [6] it was 76%. The residual activity in assay [7] was determined as 42%; in [8] it was 94%; in assay [9] it was 90%; in [10] it was 97%; in assay [11], 104%; in [12], 88%. The residual activity in assay [13] and in [14] was 100% each time.
With `CC(C)(C)n1nc(Cc2cccc3ccccc23)c2c(N)ncnc21`, the residual activity came to 97% in [1]; 79% in assay [2]; 16% in [3]; 32% in assay [4]; 3% in [5]; 43% in assay [15]. Besides, the residual activity in assay [6] amounted to 142%; in assay [7], 96%; in assay [8], 116%; in [16], 77%; in [9] it was 86%; in assay [10] it was 98%. Further, the residual activity was 92% in [11]; 115% (inactive) in assay [17]; 82% in [18]; 22% in assay [19]; 80% in [13]; 24% in assay [14].
On to `O=c1cc(N2CCNCC2)oc2c(-c3ccccc3)cccc12`, for which the residual activity in assay [1] came to 99%; in [2] it was 83%; in [3], 38%; in [4] it was 79%; in assay [5], 66%; in assay [20] it was 95%. Moreover, the residual activity is 149% in assay [7]; 99% in [16]; 82% in [9]; 102% in [10]; 94% in assay [11]; 93% (inactive) in [17]. In addition, the residual activity in [18] was 71%; in [19], 96%; in assay [12], 90%; in assay [13] it was 102%.
In the case of `CC(C)N(CCC(=O)c1ccc2ccccc2c1)Cc1ccccc1`, the residual activity in assay [1] is 100%; in assay [2] it was 81%; in assay [3] it was 66%; in assay [4], 79%; in assay [5], 64%; in assay [9] it was 76%. Moreover, the residual activity in [17] is 77% (inactive); in [18], 72%; in [19] it was 74%; in [12], 84%.
